According to PubChem BioAssay AID602310 (National Center for Advancing Translational Sciences (NCATS), 2012):
About 310 (0.076%) of roughly 410,000 compounds were called active. About 2% were inconclusive and are not listed. The sample holds actives, similar compounds and a random draw of the others, so the mix is not that of the screen. Calls come from the whole dose curve; as a rule, active = well fitted curve in the direction sought with a large enough effect; inconclusive = small, poorly fitted or top-dose-only effect; inactive = flat fitted curve, though single readings scatter.

target: DNA dC->dU-editing enzyme APOBEC-3G (Homo sapiens) (UniProt Q9HC16); experiment: qHTS for Inhibitors of Vif-A3G Interactions: qHTS; conditions: HeLa A3G-eYFP + Vif (tagged APOBEC3G with the HIV-1 protein that degrades it), YFP fluorescence, overnight; series mostly up to 46.1 µM; note: nearly all actives have a fitted effect of over 60% in size
Sequence (Q9HC16 whole entry, looked up): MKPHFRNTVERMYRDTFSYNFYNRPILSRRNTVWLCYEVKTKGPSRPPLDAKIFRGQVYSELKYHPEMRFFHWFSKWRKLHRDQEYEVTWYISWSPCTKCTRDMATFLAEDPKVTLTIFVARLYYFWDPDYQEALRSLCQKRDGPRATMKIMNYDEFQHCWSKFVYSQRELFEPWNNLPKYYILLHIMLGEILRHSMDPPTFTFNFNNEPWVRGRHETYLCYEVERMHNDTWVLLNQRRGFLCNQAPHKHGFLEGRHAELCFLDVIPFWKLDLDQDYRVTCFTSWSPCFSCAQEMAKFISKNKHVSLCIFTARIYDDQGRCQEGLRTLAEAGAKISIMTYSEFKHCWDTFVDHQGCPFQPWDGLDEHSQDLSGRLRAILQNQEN
Description: The recent discovery and characterization of host restriction factors, which provide a potent defense to invading retroviruses, has provided new targets for antiviral drug development. APOBEC3G (A3G) and APOBEC3F (A3F) are potent cytidine deaminases that block HIV-1 replication; HIV-1 expresses the Vif protein, which counteracts A3G and A3F by binding to them and inducing their proteasomal degradation. The Vif-A3G and Vif-A3F interactions provide two potential targets for development of small molecules which can interfere with the ability of Vif to degrade A3G or A3F. […] To identify inhibitors that can interfere with Vif mediated degradation of A3G and A3F, we have developed Hela cell lines that stably express A3G or A3F tagged with eYFP at the C-terminal end (A3G-eYFP or A3F-eYFP, respectively) and Vif. In the absence of an inhibitor, Vif induces degradation of A3G-eYFP and A3F-eYFP, and the cells are not fluorescent. In the presence of an inhibitor, it is expected that Vif will be unable to degrade A3G-eYFP and/or A3F-eYFP, resulting in an increase in yellow fluorescence. In this assays Vif A3G was screened against the Molecular Library Small Molecule Repository (MLSMR). NIH Chemical Genomics Center [NCGC] NIH Molecular Libraries Probe Centers Network [MLPCN] MLPCN Grant: MH093245 Assay Submitter (PI): Vinay Pathak, National Cancer Institute
5 uL of 700 cells/well of A3G-YFP cells are dispensed into black, clear bottom plates. The plates are incubated overnight at 37 deg C. 23 nL of compounds are added by pintool. The plates are incubated overnight at 37 deg C and then read on the TTP Acumen (Ex 488/ Em 500-530).
Potency is the fitted concentration of half-maximal effect.

Potency, inactive:
C=CCOc1cccc(C2NC(=O)c3ccccc3O2)c1 (stereo not given)
S=c1[nH]c(=S)c2n[nH]nc2[nH]1
O=C1CCC[C@@H]2C[C@@]3(C[C@@H]4CCN1[C@H]24)Nc1ccccc1NC3=NCc1ccccc1
Cc1ccc(C)c(Cn2c(C(=O)O)c(CNCc3cccs3)c3ccccc32)c1
OC(CBr)C[n+]1cccc2cc(Br)ccc21 (stereo not given)
Cc1cc(C)c2oc(C(=O)Nc3c(C(=O)Nc4ccccc4)oc4ccccc34)cc(=O)c2c1
CCc1nnc(SCc2c(F)cccc2Cl)c2cc3sccc3n12
COc1ccc(CCNC(=O)c2ccc(CSCc3ccc(C)cc3)o2)cc1OC
Cc1cccc(CN2Cc3cccc4c3[C@H](C=CC4)CC2=S)c1
Cc1ccc(C(=O)COC(=O)C(Cc2c[nH]c3ccccc23)NC(=O)c2ccc(Br)cc2)cc1 (stereo not given)
O=C(COc1ccccc1C(=O)Nc1ccccc1)Nc1cccc(F)c1
CCN(CC)c1ccc(/C=C/c2c(C)cnc3ccc(C)cc23)cc1
O=C1C[C@H]2C=CCc3cccc(c32)CN1Cc1ccccc1
O=C1NC(c2ccccc2)Oc2ccccc21 (stereo not given)
C(=Nc1ccc(/C=C/c2ccnc3ccccc23)cc1)c1cc2c3c(c1)CCCN3CCC2
CN(C)c1ccc(/C=c2\[nH]c(=O)/c(=C/c3ccc(N(C)C)cc3)[nH]c2=O)cc1
Cc1ccccc1NC(=O)COc1cccc2c1CCNC2=O
Nc1nc(N)c(N=O)c(N)n1
Cc1cc(Cl)ccc1OCC(=O)N(Cc1ccc(N(C)C)cc1)C1CCS(=O)(=O)C1 (stereo not given)
COC(=O)c1ccccc1NC(=O)c1cnn(-c2ccc(F)cc2)c1-n1cccc1
CCOc1ccc(N(CC)S(=O)(=O)N2CCCC(C(=O)Nc3ccc(C(C)=O)cc3)C2)cc1 (stereo not given)
CCOc1ccc(C(=O)/C=C/c2cn(CC(O)CN3CCCCCC3)c3ccccc23)cc1 (stereo not given)
SCc1nc2ccc(Cl)cc2[nH]1
CO[C@H]1O[C@@H]2O[C@@]3(C)CC[C@@H]4[C@@H](C)CC[C@@H]([C@H]1C)[C@@]24OO3
CC1(C)Cc2ccccc2-c2c[nH]c(=O)n21
CCc1ccc(C(=O)CC2(O)C(=O)N(CCc3ccccc3)c3ccc(Br)cc32)cc1 (stereo not given)
COc1ccc(/C=C/c2ccccn2)cc1OC
CCOc1cccc(CC(=O)N2CCc3c([nH]c4ccccc34)C2c2ccc(OC)cc2)c1OCC (stereo not given)
CCCCNC(=O)Cn1c(SCc2cccc(Cl)c2)nc2ccncc21
CN(C)c1ccc(/C=C/c2c3ccccc3nc3ccccc23)cc1
Cc1csc[n+]1CCC1CCCCC1
Cc1ccc(Cl)cc1N1CCN(C(=O)c2cn(C)c3ccc(S(=O)(=O)N(C)C4CCCCC4)cc3c2=O)CC1
O=C(Nc1ccccc1F)C(c1ccccc1)N1Cc2ccccc2C1=O (stereo not given)
CCOC(=O)c1ccc(NC(=O)C2CC(=O)NC(=Nc3ccc(C)c(C)c3)S2)cc1 (stereo not given)
CCC(C)NC(=O)Cn1c(=O)n(-c2ccc(Cl)cc2)c(=O)c2c3c(sc21)CCCC3 (stereo not given)
CCCCN1C(=O)c2[nH]nc(-c3ccccc3O)c2C1c1cccc(OCc2ccccc2)c1 (stereo not given)
Brc1cccc[n+]1Cc1cccc(C[n+]2ccccc2Br)c1
CC1CC1C(=O)OCC(=O)Nc1cccc(F)c1 (stereo not given)
CCN1CCN(c2ccc(/C=C/c3ccnc4ccccc34)cc2)CC1
ClC/C=C/C[n+]1ccccc1Cl
CCc1ccc(Nc2nn3c(=O)c4cc5c(cc4nc3s2)OCO5)cc1
Cc1c(C(=O)Nc2cccc(Cl)c2)oc2ccc(S(=O)(=O)N3CCOCC3)cc12
O=C(NCC(c1ccco1)S(=O)(=O)c1cccs1)c1ccc(F)cc1 (stereo not given)
O=C(CSc1nc(-c2cccc(F)c2)[nH]c1-c1ccccc1)Nc1ccc2c(c1)OCO2
COc1ccc(/C=C/c2ccnc3ccccc23)cc1OC
CCCCCn1c(=O)[nH]c2cc(C(=O)Nc3ccc(F)cc3)ccc2c1=O
O=C(COC(=O)c1ccccc1OCCOc1ccccc1)Nc1cccc(Br)c1
O=[N+]([O-])c1ccc(/C=C/c2ccc3cccnc3c2)cc1
CCN(C(=O)CSc1nnc(C)n2c1cc1occc12)c1ccccc1
CCOC(=O)C1CCC(CN(Cc2ccc(OC)cc2)S(=O)(=O)c2ccc(F)c(C(=O)Nc3cc(C)ccc3C)c2)CC1 (stereo not given)
CCOC(=O)c1cc2c(=O)n3ccccc3nc2n(CC2CCCO2)c1=NC(=O)c1ccccc1Br (stereo not given)
CC(C)(C)c1ccc(C(=O)C[N+]2(C)CCCc3ccccc32)cc1 (stereo not given)
CCOC(=O)c1scc(-c2ccc(C)cc2)c1S(=O)(=O)Nc1cc(C)ccc1C
Cc1ccc(Cl)cc1N1CCN(S(=O)(=O)c2cc3[nH]c(=O)c(=O)[nH]c3cc2C)CC1
Cc1nn(CC(=O)N2CCN(c3cccc(C(F)(F)F)c3)CC2)c(=O)c2cc3sccc3n12
CCOc1ccccc1NC(=O)CN1CCN(S(=O)(=O)c2ccc(Br)cc2)CC1
COc1cccc(NC(=O)Cn2c(=O)cc(C)c3c(C)nn(-c4cccc(F)c4)c32)c1
Cc1cccc(N2CCN(S(=O)(=O)c3ccc4[nH]c5c(c4c3)CCCCC5)CC2)c1C
COc1ccc(-c2nc3c(c(SCC(=O)Nc4ccc(C(=O)O)cc4)n2)Cc2ccccc2O3)cc1
COc1cc2nc(C#Cc3nc4cc(OC)c(OC)cc4[nH]3)[nH]c2cc1OC
Cc1cc(C)cc(NC(=O)CSc2nc3nccnc3c(=O)n2CCc2c[nH]c3ccccc23)c1
C[N+]1(CC(=O)c2cccs2)CCOCC1
COc1ccc(OC)c(NC(=O)CSc2nc3ccccc3nc2N2CCCCC2)c1
O=C1COc2ccc(-c3csc(-c4ccc(Cl)cc4)n3)cc2N1
Cc1[nH]c2ccccc2c1C(=O)C(=O)N(C)c1ccccc1
Cc1ccc2onc(CC(=O)N3CCN(c4ccc(Cl)cc4)CC3)c2c1
COc1cc(OC)c(NC(=O)c2c3c(nn2C)-c2ccccc2SC3)cc1Cl
CC(C)(C)n1ncc2c(=O)n(Cc3ccc(C(=O)c4ccccc4)cc3)cnc21
CCCN1C(=O)C(O)(CC(=O)c2ccc(CC)cc2)c2cc(Br)ccc21 (stereo not given)
CC(C)(C)OC(=O)N(Cc1ccco1)S(=O)(=O)c1ccccc1Br
CN(C)c1ccc(/C=N\Nc2ccc([N+](=O)[O-])cc2[N+](=O)[O-])cc1Cl
Cc1nc2nc(SCC(=O)N(Cc3ccccc3)C(C)C)nn2c(C)c1Cc1ccccc1Cl
Cc1ccccc1NC(=O)c1c(NC(=O)c2ccccc2F)sc2c1CCC(C)C2 (stereo not given)
O=C(CCSCc1cccc(F)c1)NCc1ccccc1
CN1CCN(/[N+]([O-])=N/Oc2ccc([N+](=O)[O-])cc2[N+](=O)[O-])CC1
CCCNC(=O)C1CCN(c2nc3ccc(C)cc3[nH]2)CC1
COc1ccc(-c2[nH]c3c(c2-c2c(-n4cccc4)n(C)c(=O)n(C)c2=O)c(=O)n(C)c(=O)n3C)cc1
CCOc1ccc(S(=O)(=O)c2cn(Cc3ccccc3)c3ccc(OCC)cc3c2=O)cc1
Cc1ccc(-c2nn3c(=O)cc(CN4CCN(S(=O)(=O)c5ccc(Cl)cc5)CC4)nc3s2)cc1
O=C(Nc1cc(C(F)(F)F)ccc1Cl)c1cc2nc(-c3ccc4c(c3)OCO4)cc(C(F)(F)F)n2n1
C=C1C=C(C(F)F)n2ncc(C(=O)NCCc3ccccc3OC)c2N1
OCCNc1ncnc2oc(-c3ccco3)c(-c3ccco3)c12
O=C(Nc1ccc([N+](=O)[O-])cc1)c1cnn2c1NC(=C1CC1)C=C2C(F)F
CC(C)Sc1oc(-c2cccs2)nc1S(=O)(=O)c1ccc(Cl)cc1
Cc1cccc(NC(=O)c2nnn(CC(=O)Nc3ccc(C(C)C)cc3)c2N)c1C
Cc1cc(NS(=O)(=O)c2ccc3oc(=O)c4ncn(C)c4c3c2)ccc1Br
Cc1cc(NC(=O)C2CCC(CNS(=O)(=O)c3ccc(Br)s3)CC2)ccc1Br (stereo not given)
COc1cc2c(=O)c(S(=O)(=O)c3ccc(C(C)C)cc3)cn(Cc3ccccc3C)c2cc1OC
CN(C(=N)N)c1ccc(/C=C2\C=Cc3ccccc32)cc1
CCOC(=O)c1c(C)[nH]c(C)c1S(=O)(=O)NCC(=O)NCc1cccc(C)c1
CCOc1ccccc1NC(=O)Cn1c(=O)n(-c2cccc(C)c2)c(=O)c2c1c1cc(OC)ccc1n2C
Cc1ccc(Cn2cnc3c(cnn3C(C)(C)C)c2=O)c(F)c1
N#Cc1ccc[n+](CC(=O)c2ccc(F)cc2)c1
Cc1cccc(CNC(=O)c2cnc3sc(N4CCCCC4)nn3c2=O)c1
Cc1c(CCO)sc[n+]1CC(=O)c1ccc2ccccc2c1
COc1ccc(-c2nc(=N)sn2-c2ccccc2)cc1
COc1cccc(NC(=O)Nc2ccc3c(c2)N(C)C(=O)c2ccccc2S3)c1

Potency, active:
CCCN(CCC)c1nc2c(C)cccn2c(=O)c1/C=C1/SC(=S)N(Cc2ccco2)C1=O 3.16 µM
O=C1NC(c2cccc(Cl)c2)Nc2ccccc21 (stereo not given) 11.2 µM
CCN(CC)C(=O)CSC(Nc1cccc(F)c1)=C(C#N)C#N 12.6 µM
